From the supplement of paper PMC6522484
± gives the standard deviation of the averaged measurements.

Key:
DLD1 [1] = assay: cell viability (CellTiter-Glo) relative to plate median (fraction of plate median); higher = more viable cells; settings: 5 µM; treatment time 24 h; reporter: 7TFP
Method in brief: (§1)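 Library compounds, at a final 5 µM, stayed on reporter cells for 24 h. The cells were colorectal cancer lines stably transduced with lentiviral TCF/Wnt firefly luciferase reporters, seeded in 384-well plates 24 h before dosing. Firefly luciferase or CellTiterGlo luminescence from parallel plates was normalised to the plate median in webcellHTS2 (additive, no log transformation), and two independent replicates were averaged.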

HCT116 = assay: as above; settings: 5 µM; treatment time 24 h; reporter: TCF4/Wnt
Method in brief: as §1

SW480 [2] = assay: as above; settings: 5 µM; treatment time 24 h; reporter: 7TFP
Method in brief: as §1

DLD1 [3] = assay: TCF/Wnt firefly luciferase reporter signal relative to plate median (fraction of plate median); higher = higher Wnt reporter signal; settings: 5 µM; treatment time 24 h; reporter: 7TFP
Method in brief: as §1

SW480 [4] = assay: as above; settings: 5 µM; treatment time 24 h; reporter: 7TFP
Method in brief: as §1

SMILES | cell viability (DLD1 [1]) | cell viability (HCT116) | cell viability (SW480 [2]) | TCF/Wnt firefly luciferase reporter signal (DLD1 [3]) | TCF/Wnt firefly luciferase reporter signal (SW480 [4])
O=C1c2ccccc2-c2cccc3cccc1c23 | 1 ± 0.084 | 0.852 ± 0.088 | 0.991 ± 0.028 | 0.912 ± 0.056 | 0.987 ± 0.033
CN1[C@@H]2CC[C@H]1C[C@@H](OC(=O)C(CO)c1ccccc1)C2 (stereo not given in full) | 0.911 ± 0.12 | 1.01 ± 0.033 | 0.994 ± 0.08 | 0.938 ± 0.21 | 0.938 ± 0.038
NC(=O)c1cc([N+](=O)[O-])cc([N+](=O)[O-])c1 | 1.01 ± 0.015 | 1.01 ± 0.093 | 0.98 ± 0.016 | 1.06 ± 0.05 | 0.923 ± 0.14
CC(C)(C)NCC(O)c1cc(Cl)c(N)c(Cl)c1 (stereo not given) | 1.01 ± 0.024 | 1.03 ± 0.05 | 0.922 ± 0.012 | 0.97 ± 0.038 | 0.942 ± 0.0071
O=C(NC(=O)c1c(F)cccc1F)Nc1cc(Cl)c(OC(F)(F)C(F)C(F)(F)F)cc1Cl (stereo not given) | 0.985 ± 0.05 | 0.984 ± 0.066 | 0.987 ± 0.013 | 0.907 ± 0.028 | 1.03
CN1[C@H]2C[C@H](OC(=O)[C@H](CO)c3ccccc3)C[C@@H]1[C@@H](O)C2 | 0.934 ± 0.033 | 1 ± 0.039 | 0.957 ± 0.03 | 0.924 ± 0.025 | 0.94 ± 0.073
C[C@@H]1C[C@H](O)[C@@]2(O)[C@]13CC(=O)OC[C@@]2(C)[C@@](C)(O)C(=O)C3 | 1.115 ± 0.0071 | 1.03 ± 0.068 | 1.04 ± 0.021 | 1.05 ± 0.071 | 1.03 ± 0.054
COc1cc([C@@H]2c3cc4c(cc3[C@H](O)[C@H]3COC(=O)[C@H]23)OCO4)cc(OC)c1OC | 0.903 ± 0.091 | 0.552 ± 0.075 | 0.95 ± 0.14 | 0.831 ± 0.34 | 0.783 ± 0.061
CNC(C)C(O)c1ccccc1 (stereo not given) | 1.08 ± 0.021 | 1.09 ± 0.014 | 1.07 ± 0.042 | 1.1 ± 0.078 | 0.905 ± 0.071
